Source: PubChem
VACV Venus inh – vaccinia inhibition (Venus reporter) | Vaccinia virus Venus reporter expression, fluorescence | Potency, µM (titrated, usually from 36.5 µM), without a hit: at the top dose activity change, negative = inhibition, hits mostly inhibitors | 330,000 compounds, 0.46% hits | AID 720580; calls by dose curve; tested in A549 cells; also: potency is read from the fitted curve at half-maximal effect; nearly all actives have a fitted effect of over 30% in size
HCMV inh – human cytomegalovirus inhibition; HFF cells, HCMV-luciferase reporter, 72 h; stronger effect = lower value; activity change, negative = inhibition, % at 57.5 µM; 410,000 compounds, 4.5% hits; AID 1259415; in the data active = activity change below about -60%; inconclusive = no clear call, values can overlap the other calls; inactive = above about -39%
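After 16 h attachment at 37C, HFF cells received test compound and HCMV-luciferase (1 PFU/cell); reporter luminescence read 72 h later, data normalized against buffer-only and known inhibitor Salinomycin.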
VACV mCherry inh – vaccinia inhibition (mCherry reporter); Vaccinia virus mCherry reporter infection, fluorescence; Potency, µM (highest dose often 36.5 µM), without a hit: at the highest dose activity change, negative = inhibition, actives largely listed as inhibitors; 310,000 compounds, 0.63% hits; AID 720579; calls by dose curve; tested in A549 cells; also: potency is read from the fitted curve at half-maximal effect; nearly all actives have a fitted effect of over 35% in size
HCV inhibitor – HCV inhibition. AID 651820. Potency, µM (top dose mostly 41.8 µM), for inactives: at the highest dose activity change, negative = inhibition, actives largely listed as inhibitors. 340,000 compounds, 3.4% hits. Huh7.5.1 HCVcc-Cre infection, luciferase reporter, 44 h; also: potency is read from the fitted curve at half-maximal effect
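A cell-based infection assay in which seeded cells (1,000 per well) receive test compound after 4 h, are inoculated with HCVcc-Cre at approximately 0.5 moi, and are incubated 44 h before luminescence detection.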
FMDV antiviral – antivirals against foot and mouth disease virus. FMDV antiviral cell-based qHTS. 410,000 compounds, 1.2% hits. Potency, µM (top dose mostly 57.9 µM), for inactives: at the highest dose activity change, negative = inhibition, usual class: inhibitors; calls by dose curve; tested in HEK293T cells; also: read-out not given here; potency is read from the fitted curve at half-maximal effect; nearly all actives have a fitted effect of over 45% in size
Giardia FBPA inh – inhibitors of Giardia lamblia fructose-1,6-bisphosphate aldolase; purified Giardia FBPA; Potency, µM (doses to about 59.6 µM), for the others: at the highest dose activity, negative = inhibition, usual class: inhibitors; 290,000 compounds, 0.71% hits; AID 2451; also: potency is read from the fitted curve at half-maximal effect; nearly all actives have a fitted effect of over 55% in size
Target sequence (A8B2U2 whole entry, looked up): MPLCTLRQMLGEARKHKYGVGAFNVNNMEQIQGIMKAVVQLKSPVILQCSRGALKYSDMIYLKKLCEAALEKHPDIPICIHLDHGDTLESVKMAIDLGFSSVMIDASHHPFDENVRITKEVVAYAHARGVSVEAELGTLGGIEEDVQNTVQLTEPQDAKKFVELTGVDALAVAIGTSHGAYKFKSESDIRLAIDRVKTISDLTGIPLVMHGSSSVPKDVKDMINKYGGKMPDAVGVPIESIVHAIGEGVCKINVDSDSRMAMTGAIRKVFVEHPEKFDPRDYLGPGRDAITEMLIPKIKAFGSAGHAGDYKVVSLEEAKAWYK
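40 nM FBPA preincubated 10 min at RT with compound (up to 57.5 uM final), then substrate plus GAPDH/TPI/NAD/arsenate coupling and diaphorase/resazurin added. Fluorescence read after 20 min at RT, 525/598 nm.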
* hit, by the source's call; i = inactive; ? = inconclusive; nt = no result shown; [ ] = dose if it differs, or a comment. Rows were chosen to be rich in hits. Some 7.5% of all compounds tested hit in one or more screens of this group. Unless noted, calls follow the shape of the dose curve; as a rule, active = well fitted curve in the direction sought with a large enough effect; inconclusive = small, poorly fitted or top-dose-only effect, or another doubt; inactive = no such curve, though single readings can be large; an effect the other way counts as inactive or inconclusive. % is scaled to controls: 0 for no effect and ±100 for the full control effect.

SMILES	VACV Venus inh	HCMV inh	VACV mCherry inh	HCV inhibitor	FMDV antiviral	Giardia FBPA inh
CCOC(=O)C1=C(C)NC(=S)NC1c1ccc(-c2cccc(Cl)c2C)o1 (stereo not given)	?	-9	nt	6.3µM*	?	?
Cc1ccc(C)c2c(C)ccnc12	-8%	nt	-11%	nt	nt	nt
CCOc1ccccc1Nc1ncnc2ccccc12	-14%	-17	nt	10µM*	-32%	-8%
CCOC(=O)N1CCN(C(=O)c2c(-c3ccccc3Cl)noc2C)CC1	-17%	0	-8%	8%	-2%	3%
SCc1nc2ccccc2[nH]1	-11%	nt	-22%	nt	nt	nt
C#CCOCCOCCOCCNc1nc(N2CCN(C(=O)CCCCCCCCCCNC(=O)[C@H](CCCCN)n3cc(C)nn3)CC2)nc(N2CCN(C(=O)CCCCCCCCCCNC(=O)[C@H](CCCN=C(N)N)n3cc(C[C@@H](C)CC)nn3)CC2)n1	10µM*	nt	?	?	?	nt
COc1ccccc1NS(=O)(=O)c1cc(NC(=O)Nc2ccc(Cl)cc2Cl)ccc1N1CCCCC1	-23%	-62*	-7%	?	55%	-2%
CN1C[C@@H]2[C@@H]3C(=O)N(Cc4ccccc4)C(=O)[C@@H]3[C@](Cc3ccccc3)(C1=O)N2C(=O)c1ccc(C(C)(C)C)cc1	?	-98*	?	?	?	nt
C=CCSc1n[nH]c(-c2ccc(OC)cc2)n1	nt	73	nt	20%	47%	21%
Cc1ccc(-n2nc3c(N4CCC(C(=O)NCCc5cccs5)CC4)nnc(C)c3c2C)cc1	nt	-83*	nt	?	25µM*	nt
CC(=O)SC(C[N+](=O)[O-])c1cn(C(C)=O)c2ccccc12 (stereo not given)	-1%	-106*	-2%	11µM*	28µM*	?
Cc1ccc(C(=O)CSc2ncnc3sc4c(c23)CCC(C)C4)cc1 (stereo not given)	-9%	-99*	-9%	?	-8%	1%
COc1ccc(S(=O)(=O)NCc2cccnc2)cc1C(=O)NC1CCCCC1	-15%	39	-2%	nt	5%	13%
Cc1ccc(NC(=O)c2ccc3c(c2)N(CC(=O)N2CCCCC2)C(=O)C(C)(C)O3)cc1	nt	-20	nt	5.6µM*	-24%	-7%
CC(=O)Nc1ccccc1-c1nc(CNC(=O)c2cc(C)ccc2C)c(C)o1	12%	nt	-5%	nt	-8%	nt
CCOC(=O)c1ccc(N(C(=O)c2ccco2)C(C(=O)NC2CCCC2)c2ccncc2)cc1 (stereo not given)	-13%	-9	i	-11%	-1%	-11%
Cn1ccsc1=NC(=O)c1ccc(OC(F)(F)F)cc1	-10%	132	-12%	-1%	29%	-3%
O=C(Nc1cccc(-c2csc(-c3ccccc3)n2)c1)c1cccs1	?	-27	?	10µM*	nt	0%
CCN(CC)c1ccc(/C=C/C2=C3C=CC=CC3NC=C2)cc1 (stereo not given)	38%	nt	38%	nt	nt	nt
COC(=O)c1cc(Br)c(=O)n(CCN2CCCC2)c1	-6%	-90*	-13%	1%	6%	-11%
CCOC(=O)c1cc(C)n(Cc2cccc(OC)c2OC)c1C	nt	-31	nt	?	?	-2%
CCOc1ccc(NC(=O)CN(C)C(=O)c2ccc(NC3CC3)c([N+](=O)[O-])c2)cc1OCC	-2%	11	-9%	11µM*	-8%	nt
C/C=C(/C)C(=O)O[C@H]1C(C)=C2C([C@@H]1OC(=O)CCCCCCC)[C@@](C)(OC(C)=O)C[C@@H](OC(=O)CCC)[C@@]1(O)[C@H]2OC(=O)[C@@]1(C)O (stereo not given in full)	nt	nt	nt	nt	nt	-20%
O=C(Cc1ccccc1)N/N=C/c1ccc(-c2ccc([N+](=O)[O-])cc2)o1	-10%	-61*	-11%	-4%	-1%	-1%
O=C1c2[nH]nc(-c3ccccc3O)c2C(c2ccc(Cl)cc2)N1CCc1ccccc1 (stereo not given)	-5%[7.34 µM]	-95*	-6%[7.34 µM]	nt	?	nt
SMILES	VACV Venus inh	HCMV inh	VACV mCherry inh	HCV inhibitor	FMDV antiviral	Giardia FBPA inh
O=[N+]([O-])c1ccc2nc(-c3ccccc3)oc2c1	-29%	38	-30%	0%	100%	0%
Cc1noc(C)c1C(=O)N1CCC2(CCN(Cc3ccncc3)CC2)CC1	nt	nt	nt	nt	0%	0%
CC(C)Oc1ccccc1C1CC(=O)Nc2cc3c(cc21)OCCO3 (stereo not given)	nt	-103*	nt	?	?	-24%
C[C@H](NC(=O)c1ccccc1Cl)C(=O)OCc1cn2cc(Cl)ccc2n1	-9%	-12	-22%	-1%[8.37 µM]	5%	nt
COc1cccc(OC)c1NC(=O)C1CCCN1C(=O)Nc1cccc(Cl)c1 (stereo not given)	-1%	12	i	-5%	-6%	3%
COc1ccc(CCNC(=O)c2cc3c(=O)n(C)c4ccccc4c3n2C)cc1OC	-6%	21	-3%	19%	?	-13%
C#CCN(CC(=O)OCC)S(=O)(=O)CCNC1CC1	1%	5	i	nt	-21%	nt
Cc1ccc(S(=O)(=O)Nc2cccc3ncccc23)s1	?	nt	?	?	28µM*	12%
CC1(C(=O)NCc2ccco2)CCN1C(=O)C1(c2ccccc2)CC1 (stereo not given)	4%	-37	i	nt	-14%	nt
Cc1ccc(C)c(N2CCN(Cc3csc(C)c3C)CC2)c1	-6%	-13	-7%	nt	?	nt
COC(=O)c1ccccc1NC(=O)COc1ccccc1C(=O)Nc1ccccc1	-4%	nt	-5%	nt	nt	nt
Cc1ccc(NC(=O)Nc2nnc(SCC(=O)N3CCCCC3)s2)cc1	-9%[7.34 µM]	-87*	-2%[7.34 µM]	nt	20%	nt
COCCN1C(=O)c2[nH]nc(-c3ccccc3O)c2C1c1ccc(OCc2ccccc2)c(OC)c1 (stereo not given)	2%[7.34 µM]	-103*	-12%[7.34 µM]	nt	-4%	nt
c1ccc(-c2nnc(SCc3nnc(-c4cccs4)o3)o2)cc1	7.1µM*	-37	nt	-7%	-8%	5%
CC(C)N=c1scc(-c2ccco2)n1/N=C/c1ccc(O)c(O)c1	nt	89	nt	?	1%	-19%
COc1ccccc1C(=O)NCCn1cc(SCC(=O)Nc2cc(C)on2)c2ccccc21	nt	-39	nt	32µM*	-21%	-9%
Cc1cc(C(=O)COc2ccc(C#N)cc2)c(C)n1-c1ccc2c(c1)OCO2	-13%	-66*	-27%	-20%	?	0%
CC(C)(C)c1ccc(Cn2c(=O)cnc3ccccc32)cc1	-25%	-81*	?	?	13µM*	0%
Cn1c(=O)c2c(nc(SCc3ccccc3)n2Cc2ccc(Cl)cc2)n(C)c1=O	-19%	-19	-9%	?	?	-3%
O=C(O)P(=O)(O)O	-1%	nt	3%	nt	10%	3%
O=C(Cn1ccc(NC(=O)OCc2ccccc2)nc1=O)NCCCN1CCCC1=O	-8%	10	i	47%	-8%	nt
O=[N+]([O-])c1ccc(N/N=C/c2cccc(O)c2O)c(S(=O)(=O)N2CCOCC2)c1	nt	0	nt	2.8µM*	?	?
